Assay results as given in PubChem BioAssay (NCATS).
Records with an inconclusive call do not appear. The call rests on the fitted dose curve; in most records, active means well fitted activation curve with a large enough effect; inconclusive means small, poorly fitted or top-dose-only effect; inactive means no such curve, though single readings can be large or run the other way.

Target: Rap guanine nucleotide exchange factor 4 (Homo sapiens) (UniProt Q8WZA2)
Test: Confirmatory qHTS for agonist of cAMP-regulated guanine nucleotide exchange factor 4 (EPAC2) (AID 1645884);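 further: nucleotide exchange releases bodipy-GDP from Rap1 and this lowers its fluorescence; nearly all actives have a fitted effect of over 65% in size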
Conditions: EPAC2 GEF activity, Rap1B-BODIPY-GDP fluorescence; series mostly up to 154 µM; activation: at the top concentration
On the % scale 0 is the no-effect control and ±100 the full control effect.

Chain of Rap guanine nucleotide exchange factor 4 (Homo sapiens) (Q8WZA2 whole entry, looked up): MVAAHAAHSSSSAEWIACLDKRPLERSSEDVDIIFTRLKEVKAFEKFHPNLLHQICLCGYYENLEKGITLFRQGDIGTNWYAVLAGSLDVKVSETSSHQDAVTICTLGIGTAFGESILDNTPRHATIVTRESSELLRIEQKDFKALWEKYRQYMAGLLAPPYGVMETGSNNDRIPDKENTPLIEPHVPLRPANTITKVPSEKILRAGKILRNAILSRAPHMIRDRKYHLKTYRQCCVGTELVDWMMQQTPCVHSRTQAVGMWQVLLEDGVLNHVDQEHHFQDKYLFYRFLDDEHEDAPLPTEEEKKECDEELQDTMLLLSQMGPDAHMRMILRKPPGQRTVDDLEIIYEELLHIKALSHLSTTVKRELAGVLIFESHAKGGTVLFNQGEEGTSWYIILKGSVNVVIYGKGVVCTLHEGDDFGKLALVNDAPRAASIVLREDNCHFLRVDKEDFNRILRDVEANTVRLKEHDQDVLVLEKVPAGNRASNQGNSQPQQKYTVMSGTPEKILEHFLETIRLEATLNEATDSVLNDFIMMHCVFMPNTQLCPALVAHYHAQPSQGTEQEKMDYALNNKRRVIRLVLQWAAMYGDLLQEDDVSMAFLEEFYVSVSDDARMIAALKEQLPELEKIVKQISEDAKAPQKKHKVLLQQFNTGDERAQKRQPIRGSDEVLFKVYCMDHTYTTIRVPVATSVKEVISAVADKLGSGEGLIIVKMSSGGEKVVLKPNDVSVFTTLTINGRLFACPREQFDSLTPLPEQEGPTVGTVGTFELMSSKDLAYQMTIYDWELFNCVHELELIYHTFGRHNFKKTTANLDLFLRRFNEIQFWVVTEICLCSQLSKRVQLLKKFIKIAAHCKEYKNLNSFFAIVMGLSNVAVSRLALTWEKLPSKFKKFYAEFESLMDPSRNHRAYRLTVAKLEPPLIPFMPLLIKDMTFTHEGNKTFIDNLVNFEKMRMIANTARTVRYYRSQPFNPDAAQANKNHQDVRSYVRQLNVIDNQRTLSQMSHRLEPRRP

activation, inactive:
COc1cccc(C(=O)NC(=S)N2c3ccccc3CC2C)c1OC (stereo unspecified) 5.75% [at 17.1 µM, percent relative to cAMP agonist control], COc1ccc(OCC(=O)OCCNC(=O)c2cccnc2)cc1 -1.04% [at 17.1 µM, percent relative to cAMP agonist control], O=C1COc2ccc(C(=O)COC(=O)c3ccc([N+](=O)[O-])cc3Cl)cc2N1 9.45%, Cc1cccc(C)c1Nc1nn2c(=O)c3cc4c(cc3nc2s1)OCO4 17.4% [at 83.8 µM, percent relative to cAMP agonist control], O=C(c1ccco1)N(Cc1cccs1)c1ccc(F)cc1 -8.39% [at 83.8 µM, percent relative to cAMP agonist control], Cc1ccc(N=Cc2cc(Cc3ccccc3Cl)cc([N+](=O)[O-])c2O)c(O)c1 15.7%, O=C(O)c1ccc(/C=N/NC(=O)c2ccc(CN3c4cccc5cccc(c45)S3(=O)=O)cc2)cc1 -4.21% [at 17.1 µM, percent relative to cAMP agonist control], C/C(Cc1ccccc1)=N\NC(=O)c1cccnc1 21.1% [at 17.1 µM, percent relative to cAMP agonist control], COc1cccc2c1Oc1ncccc1N(C(=O)CCC(=O)NCc1cccc(C)c1)C2 -3.14%, CCOc1ccc2nc(S(=O)(=O)NC(=O)C3(C)CCN3C(=O)CCc3cccs3)sc2c1 (stereo unspecified) 5.68% [at 17.1 µM, percent relative to cAMP agonist control], CCOc1cc(/C=C2\SC(=S)N(NS(=O)(=O)c3ccc(C)cc3)C2=O)ccc1O -2.47%
